Our source for the z-score and composite z-score values is PubChem BioAssay.

Structures are written as SMILES. Calls of active or inactive are those of the source.

A short description of assay [1]: E. coli DRC41 culture turbidity changes, primary screen, E. coli filamentation inducer project, strain DRC41, OD650, 48 h (AID 1152).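 Further: E. coli MC1000 strain DRC41 lacking acrAB efflux pump and sulA.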 As to conditions: E. coli DRC41 (acrAB sulA), higher = more signal, called active from +8 up or from −8 down.
A short description of assay [2]: small-molecule binders of probe aLefty1, primary screen, biochemical, small-molecule microarray, 635/667 nm fluorescence (AID 1153).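 Further: score merges spot fluorescence with signal-to-noise ratio from the scanned slide images.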 The settings on record: higher = more signal.
Assay [3] in a line: PSAC antagonists in infected red cells, primary screen, cell-based, P. falciparum Indochina, OD700, 1 h (AID 1154). As to conditions: P. falciparum Indochina infected RBC osmotic lysis, higher = more signal, called active from +8 up or from −8 down.
Assay [4] can be described thus: PSAC antagonists in infected red cells, primary screen, cell-based, P. falciparum Indochina, OD700, 2 h (AID 1155).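 Further: lysis reports solute entry through the parasite surface anion channel PSAC; channel blockers reduce lysis of infected cells.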 As to conditions: P. falciparum Indochina infected erythrocytes, osmotic lysis OD700; higher = more signal, called active from +8 up or from −8 down.
Assay [5] is described as follows: osmotic lysis modulators in infected erythrocytes, primary screen, PSAC antagonist project, cell-based, P. falciparum Indochina, OD700, 3 h (AID 1156). The settings on record: higher = more signal, called active from +8 up or from −8 down.
Assay [6] is described as follows: PSAC antagonists in infected red cells, primary screen, cell-based, P. falciparum Indochina, OD700, 18 h (AID 1157). As to conditions: P. falciparum Indochina infected erythrocytes, osmotic lysis OD700, 18 h; higher = more signal, called active from +8 up or from −8 down.
Assay [7] in a line: modulators of S6 phosphorylation in cells, primary screen, cell-based, A549, cytoblot, luminescence, serum-stimulated (AID 1158).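 Further: serum-stimulated A549 lung adenocarcinoma cells; signal is phosphorylated S6 detected by cytoblot immunostaining with HRP secondary.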 The settings on record: A549 phospho-S6 cytoblot, 5 h, higher = more signal.
Assay [8] concerns the target NADPH oxidase 2 (Homo sapiens) (UniProt P04839). Kind of assay: NOX2-dependent H2O2 signal modulators, primary screen, NOX inhibitor project, cell-based, HEK293-NOX2, PMA-stimulated, Amplex Red fluorescence (AID 1159). Further: test concentration not given here. The settings on record: 45 min, higher = more signal, called active from +8 up or from −8 down.
The target of assay [9] is NADPH oxidase 4 (Homo sapiens) (UniProt Q9NPH5). Kind of assay: NOX4-dependent H2O2 signal modulators, primary screen, NOX inhibitor project, cell-based, HEK293-NOX4, tetracycline-induced, Amplex Red fluorescence (AID 1160). The settings on record: 45 min, higher = more signal, called active from +8 up or from −8 down.
Chain of NADPH oxidase 4 (Homo sapiens) (Q9NPH5 whole entry, looked up): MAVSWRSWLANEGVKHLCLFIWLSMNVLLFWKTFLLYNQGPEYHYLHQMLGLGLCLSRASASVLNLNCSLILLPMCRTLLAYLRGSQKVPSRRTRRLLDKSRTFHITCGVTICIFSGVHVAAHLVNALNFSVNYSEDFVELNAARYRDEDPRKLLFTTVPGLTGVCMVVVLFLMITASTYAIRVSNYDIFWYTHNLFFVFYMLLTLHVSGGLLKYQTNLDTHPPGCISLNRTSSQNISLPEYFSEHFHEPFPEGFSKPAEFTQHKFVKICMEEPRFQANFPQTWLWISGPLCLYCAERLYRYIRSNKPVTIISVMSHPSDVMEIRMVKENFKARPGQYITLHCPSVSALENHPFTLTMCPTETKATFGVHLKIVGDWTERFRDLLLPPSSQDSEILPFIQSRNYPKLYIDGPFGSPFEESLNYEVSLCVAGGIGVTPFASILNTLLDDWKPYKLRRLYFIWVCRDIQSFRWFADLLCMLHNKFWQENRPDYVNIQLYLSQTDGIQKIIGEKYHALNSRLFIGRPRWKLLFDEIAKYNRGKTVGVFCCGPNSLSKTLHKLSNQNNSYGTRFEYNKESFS
Assay [10] concerns the target NADPH oxidase 5 (Homo sapiens) (UniProt Q96PH1). Nature of the assay: NOX5-dependent H2O2 signal modulators, primary screen, NOX inhibitor project, cell-based, HEK293-NOX5, Amplex Red fluorescence (AID 1161). As to conditions: HEK293-NOX5, ionomycin, 45 min, higher = more signal.

Chain of NADPH oxidase 2 (Homo sapiens) (P04839 whole entry, looked up): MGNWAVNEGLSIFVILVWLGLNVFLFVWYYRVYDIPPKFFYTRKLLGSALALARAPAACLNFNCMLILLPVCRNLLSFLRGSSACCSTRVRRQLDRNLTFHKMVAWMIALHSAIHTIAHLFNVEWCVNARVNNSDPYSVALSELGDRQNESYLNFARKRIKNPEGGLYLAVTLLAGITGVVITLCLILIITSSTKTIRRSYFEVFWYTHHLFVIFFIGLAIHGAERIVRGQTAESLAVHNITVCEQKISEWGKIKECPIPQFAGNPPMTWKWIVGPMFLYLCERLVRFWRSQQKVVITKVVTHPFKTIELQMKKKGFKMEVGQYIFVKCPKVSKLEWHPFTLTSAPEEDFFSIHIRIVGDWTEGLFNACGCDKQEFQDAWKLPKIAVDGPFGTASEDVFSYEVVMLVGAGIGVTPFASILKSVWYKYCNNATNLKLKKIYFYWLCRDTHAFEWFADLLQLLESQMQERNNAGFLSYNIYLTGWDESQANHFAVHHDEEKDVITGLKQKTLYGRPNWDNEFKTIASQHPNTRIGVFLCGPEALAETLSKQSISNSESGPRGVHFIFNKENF
Chain of NADPH oxidase 5 (Homo sapiens) (Q96PH1 whole entry, looked up): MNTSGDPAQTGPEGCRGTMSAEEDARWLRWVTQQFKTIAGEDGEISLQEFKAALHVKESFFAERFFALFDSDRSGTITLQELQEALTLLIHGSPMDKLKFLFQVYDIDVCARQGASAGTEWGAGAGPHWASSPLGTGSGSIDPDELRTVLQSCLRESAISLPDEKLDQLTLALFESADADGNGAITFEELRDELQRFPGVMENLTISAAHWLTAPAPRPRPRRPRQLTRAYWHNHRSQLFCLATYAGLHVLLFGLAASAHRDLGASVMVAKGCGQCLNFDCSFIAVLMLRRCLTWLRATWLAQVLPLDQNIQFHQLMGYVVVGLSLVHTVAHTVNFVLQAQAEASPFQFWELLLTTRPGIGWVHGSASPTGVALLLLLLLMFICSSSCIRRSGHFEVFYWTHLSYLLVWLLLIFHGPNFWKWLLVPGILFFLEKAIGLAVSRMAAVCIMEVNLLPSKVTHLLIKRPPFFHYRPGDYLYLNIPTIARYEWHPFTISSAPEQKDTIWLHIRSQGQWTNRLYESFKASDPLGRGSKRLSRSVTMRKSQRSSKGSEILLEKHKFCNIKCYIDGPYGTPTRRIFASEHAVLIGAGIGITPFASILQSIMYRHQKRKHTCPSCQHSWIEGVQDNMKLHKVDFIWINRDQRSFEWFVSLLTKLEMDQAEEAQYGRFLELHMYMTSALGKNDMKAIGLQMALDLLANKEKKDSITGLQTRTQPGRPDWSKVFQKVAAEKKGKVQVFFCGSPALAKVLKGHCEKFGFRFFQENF

In the case of `NC(=O)NCC#Cc1ccc2c(c1)[C@]1(C(=O)N2)[C@H](c2ccc(OCCO)cc2)N2[C@H](c3ccccc3)[C@H](c3ccccc3)OC(=O)[C@H]2[C@@H]1C(=O)N1CCN(c2ncccn2)CC1`, the z-score in assay [1] was 0.811 (inactive); in assay [3], 3.03 (inactive); in assay [4], 1.1 (inactive); in assay [5] it was 0.454 (inactive); in assay [6], 0.516 (inactive); in [7], 0.0981. The z-score in assay [8] was 1.75 (inactive); in assay [9], 1.48 (inactive); in assay [10], 0.41. The compound also came in with a composite z-score in [2] of 0.538.

With `COCC(=C=CC[C@@H](O)c1ccccc1OCCO)C[C@@H](O)c1ccccn1`, the z-score in [1] is -0.197 (inactive); in assay [3], 8.59 (active); in assay [4], 0.801 (inactive); in assay [5], 0.502 (inactive); in assay [6], 0.577 (inactive); in [7], -0.456. The values for the z-score in assay [8], in [9] and in assay [10] were -0.459 (inactive), -1.04 (inactive) and -1.31, respectively. In assay [2], this compound gave a composite z-score of 0.235.

Regarding `C=CCC(OC(C)=O)[C@@H]1[C@@H](N(Cc2ccc(-c3cccc(C(F)(F)F)c3)o2)C(=O)c2cccc3ccccc23)c2cc(OCCCO)ccc2N1C(=O)c1ccc(-c2ccccc2)cc1` (stereo not given in full), the z-score in assay [1] was -0.985 (inactive); in assay [3], 0.531 (inactive); in assay [4] it was 0.431 (inactive); in [5] it was 2.33 (inactive); in [6], 0.485 (inactive); in assay [7], -0.326. In addition, the z-score in assay [8] is -0.959 (inactive); in assay [9], -1.45 (inactive); in assay [10] it was -1.08. The composite z-score in assay [2] is -0.012.

With `CCOC(=O)C[C@H]1[C@H](OC(=O)Cc2ccc3c(c2)OCO3)[C@@H](NC(=O)c2ccccc2)c2cc(OCCCO)ccc2N1C(=O)c1ccc2ccccc2n1`, the z-score is 2.15 (inactive) in assay [1]; 6.69 (inactive) in [3]; -0.0918 (inactive) in [4]; -1.04 (inactive) in assay [5]; -1.23 (inactive) in assay [6]; 0.873 in assay [7]. Besides, the z-score in assay [8] is -0.357 (inactive); in [9], 1.16 (inactive); in assay [10], 0.27. This compound also gave a composite z-score in [2] of 0.031.

As for `O=C1C[C@@](C(=O)NCc2ccccc2)(c2ccc([N+](=O)[O-])cc2)[C@@H](c2ccc(CO)cc2I)N1C1CCCCC1`, the z-score in assay [1] is 0.936 (inactive); in [3], 11.6 (active); in assay [4] it was 1.94 (inactive); in assay [5] it was 3.44 (inactive); in [6], 1.09 (inactive); in assay [7], -0.153. Further, the z-score in assay [8] was 1.23 (inactive); in assay [9], -1.03 (inactive); in assay [10] it was 2.16. In addition, in [2], the composite z-score is 0.503.

Take `C=CCN1C(=O)[C@@]2(O[C@@H](CCO)[C@H]([Si](C)(C)c3ccc(OC)cc3)[C@H]2C)c2cc(NC(=O)[C@H](C)O)ccc21`: the z-score in [1] was 0.301 (inactive); in assay [3] it was 23 (active); in assay [4], 6.92 (inactive); in assay [5], 0.903 (inactive); in [6], 1.62 (inactive); in [7] it was 0.29. Besides, the values for the z-score in assay [8], in assay [9] and in assay [10] were -0.54 (inactive), 0.552 (inactive) and -0.335, respectively. Further, in assay [2], the composite z-score is -0.0879.

Take `CCOC(=O)C[C@H]1[C@H](OC(=O)Cc2ccc3c(c2)OCO3)[C@@H](NC(=O)c2ccccc2)c2cc(OCCCO)ccc2N1C(=O)c1ccccc1`: the z-score in [1] was 1.7 (inactive); in assay [3], 1.05 (inactive); in [4] it was 0.396 (inactive); in assay [5] it was -0.707 (inactive); in assay [6] it was -0.281 (inactive); in assay [7] it was 0.149. Besides, the z-score in [8] is 0.366 (inactive); in assay [9] it was 0.759 (inactive); in [10], 0.322. Besides, the composite z-score in [2] was -0.103.

As to `CN(C)C(=O)[C@@]1(CCC(=O)OC(C)(C)C)COC(c2ccc(OCCCO)cc2)=N1`, the z-score in assay [1] was 0.752 (inactive); in assay [3] it was 9.27 (active); in [4] it was 0.536 (inactive); in [5], -0.674 (inactive); in [6], 0.198 (inactive); in [7] it was -0.449. The z-score in assay [8] was -0.0773 (inactive); in assay [9], 0.829 (inactive); in assay [10], 0.655. Further, in assay [2], the composite z-score turned out to be 0.3.

As to `C=CCOC(=O)[C@H]1[C@@H]2C(=O)O[C@@H](c3ccccc3)[C@@H](c3ccccc3)N2[C@@H](c2ccc(OCCOC(=O)[C@H]3C[C@H]4C(=O)N[C@@H](CCCCN(C)C)C(=O)N4[C@H]3c3ccc(O)cc3)cc2)[C@]12C(=O)Nc1ccccc12`, the z-score in assay [1] is -0.558 (inactive); in assay [3], -0.862 (inactive); in assay [4], 0.332 (inactive); in assay [5], 3.2 (inactive); in [6], 0.522 (inactive); in [7] it was -0.259. Besides, the z-score was 2.21 (inactive) in [8], 1.05 (inactive) in assay [9] and 0.576 in assay [10]. Besides, the composite z-score in assay [2] was 1.13.

In the case of `COc1ccc(C(=O)Nc2ccc(CN3C(=O)[C@@]4(O[C@@H](CC(=O)N5Cc6ccccc6C[C@H]5CO)[C@H]([Si](C)(C)c5ccc(OC)cc5)[C@H]4C)c4ccccc43)cc2)cc1`, the z-score in [1] is 0.0225 (inactive); in assay [3] it was 4.72 (inactive); in [4], 1.4 (inactive); in assay [5] it was 0.655 (inactive); in assay [6], 0.868 (inactive); in assay [7], 0.0933. Besides, the values for the z-score in assay [8], in [9] and in assay [10] were 0.105 (inactive), 0.417 (inactive) and -0.886, respectively. The compound further returned a composite z-score in [2] of 0.176.

Turning to `COc1ccc([Si](C)(C)[C@@H]2[C@@H](CC(=O)N3Cc4ccccc4C[C@H]3CO)O[C@]3(C(=O)N(Cc4cccc(N5CCCCC5=O)c4)c4ccccc43)[C@H]2C)cc1`, the z-score in [1] was -0.261 (inactive); in assay [3], 4.07 (inactive); in [4], 1.27 (inactive); in assay [5], 1.64 (inactive); in assay [6] it was 0.867 (inactive); in assay [7] it was 0.297. Moreover, the z-score was -1.63 (inactive) in assay [8], 0.265 (inactive) in [9] and 0.805 in assay [10]. Also, the composite z-score in assay [2] is -0.147.

As to `COCCOC(=O)N1C(=O)[C@@]2(c3cc(C#CCNC(N)=O)ccc31)[C@H](C(=O)N1CCCCCCC1)[C@H]1C(=O)O[C@H](c3ccccc3)[C@H](c3ccccc3)N1[C@@H]2c1ccc(OCCO)cc1`, the z-score in assay [1] was 0.0904 (inactive); in assay [3], 4.45 (inactive); in [4], 1.89 (inactive); in assay [5], 1.99 (inactive); in [6], 1.25 (inactive); in assay [7], 0.437. For the same compound, the z-score in [8] is 1.53 (inactive); in assay [9], 1.25 (inactive); in [10], 0.0911. The compound further displayed a composite z-score in assay [2] of 0.174.

Take `C[N+](C)(C)CCCCCCNC(=O)[C@@H]1C[C@@H]2C(=O)NCC(=O)N2[C@@H]1c1ccc(O)cc1`: the z-score was 0.109 (inactive) in [1]; 0.451 (inactive) in [3]; -0.196 (inactive) in assay [4]; -1.53 (inactive) in assay [5]; -0.238 (inactive) in assay [6]; -0.727 in assay [7]. The z-score in assay [8] was 0.823 (inactive); in assay [9] it was 0.899 (inactive); in assay [10], -0.757. In addition, the composite z-score in assay [2] is 0.0984.
